GRIN3A LBD mod: modulates the human NR3A ligand-binding domain; NR3A LBD differential scanning fluorimetry, Tm shift; 0% = protein alone, 100% = glycine-bound protein; Tm shift relative to glycine control, % at 25 µM; actives 2.5% (n = 340,000); AID 1259313;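 active means melting temperature shift of at least 10% of the positive control shift, at one fixed dose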
rCAG RNA binder: r(CAG) repeat RNA binding; actives 1.3% (n = 370,000); inhibition, % at 3 µM; AID 651821; TO-PRO-1 dye displacement fluorescence;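 active means inhibition above the plate cutoff, the mean of all test compounds on that plate plus 3 SD, cut at about 35% in these data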;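 further: higher means more dye released from RNA so lower well fluorescence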
MPTP inh: permeability transition pore inhibition. isolated mouse mitochondria, Ca2+ swelling absorbance, 30 min. inhibition, % at 10 µM. actives 1.4% (n = 360,000);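 active means inhibition of 50% or more, scaled per plate between neutral and stimulator controls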
FAS TE block: blocks the thioesterase domain of human fatty acid synthase | P49327 | recombinant FAS-TE, OMFH fluorogenic substrate, fluorescence endpoint | inhibition, % at 15 µM | actives 0.67% (n = 360,000);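 active means compounds whose normalised, plate-corrected inhibition of enzyme fluorescence in the single-dose primary screen is 50% or more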
Myeloid diff 2: compounds promoting myeloid differentiation | ER-HoxA9 myeloid progenitors, lysozyme-GFP differentiation, flow cytometry | actives 1% (n = 360,000) | AID 624256 | calls only at 10 µM;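 active means normalized GFP-positive differentiation at or above the plate's own cutoff, the solvent-only control mean plus 3 SD; inconclusive means no clear call, values can overlap the other calls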;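 further: cells exposed to compound for four days before flow analysis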
Of the large screens only hits and unclear results are named; the others gave an inactive call. The list is not random: actives were taken first. Their share in the collection is about 5.7%.

Cc1ccc(F)cc1NC(=O)CSc1nc(Nc2ccccc2)nc(N2CCOCC2)n1	Myeloid diff 2 active
CCCN1CCc2c(sc3nc(SCC)n(-c4ccccc4)c(=O)c23)C1	Myeloid diff 2 active (no result: rCAG RNA binder)
Cc1ccc(-c2nc(SCC(=O)NCC3CCCO3)c(-c3ccccc3)[nH]2)cc1 (stereo not given)	Myeloid diff 2 active
COc1ccc(N2C(=O)CC(N(CCc3ccc(OC)c(OC)c3)C(=S)Nc3ccccc3)C2=O)cc1 (stereo not given)	none
Nc1c(C(=O)CSc2nnnn2-c2ccccc2)c(=O)[nH]c(=O)n1C1CC1	none
Cc1ccc(/C=C2/SC(=S)N(CCCC(=O)Nc3ccc(O)cc3)C2=O)cc1	none (no result: Myeloid diff 2)
COc1ccc(NC(=O)Nc2ccc3oc(C)nc3c2)cc1	GRIN3A LBD mod 25
FC(F)(F)c1ccc(C2[C@H]3CN(Cc4cccnc4)[C@H](c4ccccc4)C34CC2(c2cccnc2)C4)cc1 (stereo not given in full)	none
CC(=O)Nc1ccc(C#Cc2ccc(NC(C)=O)cc2)cc1	GRIN3A LBD mod 29
C(=N\Nc1nc2ccccc2s1)/c1ccccn1	none (no result: MPTP inh, FAS TE block, Myeloid diff 2)
CCCc1ccc(OC(=O)c2ccc(O)cc2Cl)cc1	GRIN3A LBD mod 16
COc1ccc(/C=C/C(=O)O)cc1Cl	none
O=[N+]([O-])c1cccc(-c2csc(N/N=C/c3cccc(O)c3)n2)c1	GRIN3A LBD mod 23.8
C[C@@H]1CCN(C2CC2)S(=O)(=O)c2ccc(N3CCC[C@H]3C)cc2O1	none (no result: GRIN3A LBD mod, MPTP inh, FAS TE block, Myeloid diff 2)
CCNC(=S)N/N=C/c1cccs1	none
CC(C)CC1NC(=O)N(CC(=O)Nc2ccccc2-c2ccccc2)C1=O (stereo not given)	none
O=C(CC1S/C(=N/N=C/C=C/c2ccccc2)NC1=O)Nc1ccc(Cl)c(Cl)c1 (stereo not given)	GRIN3A LBD mod 37
CN1C(=O)c2ccc(NC(=O)c3cccc4ccccc34)cc2C1=O	GRIN3A LBD mod 17.5
O=c1oc2ccccc2cc1-c1ccccc1	none
C[C@H]1C2CC(OC(=O)Nc3ccc(C#N)cc3)C(C2)[C@H]2CCCCN21 (stereo not given in full)	none (no result: GRIN3A LBD mod, MPTP inh, FAS TE block, Myeloid diff 2)
CC(=O)OCC(=O)Nc1ccc(Br)c(C)c1	none
CN(/N=C/c1ccc(-c2ccc([N+](=O)[O-])cc2)o1)c1ccccc1	GRIN3A LBD mod 13
CC(C)Oc1ccc(S(=O)(=O)N2CCOCC2)cc1NC(=O)CSC(=S)N1CCCC1	Myeloid diff 2 active (no result: GRIN3A LBD mod)
CCOC(=O)CC[C@H]1CC[C@]2(CCCN(C(=O)c3ccc4ccccc4n3)C2)O1	none (no result: GRIN3A LBD mod, MPTP inh, FAS TE block, Myeloid diff 2)
CCCn1cc(C(=O)Nc2ccc(Oc3cccnc3)cc2)c2ccccc21	none (no result: GRIN3A LBD mod, MPTP inh, FAS TE block, Myeloid diff 2)
CN(C)c1ccc(-c2nc3ccccn3c2/N=C/c2ccc(Br)cc2)cc1	GRIN3A LBD mod 24.0
CCN(CC)S(=O)(=O)c1ccc2c(c1)c(=O)c(C(=O)NCc1ccco1)cn2C	none
O=C(Cc1ccccc1)NCc1n[nH]c(=S)n1-c1ccc(Br)cc1	none
COc1ccc(N2C(=O)CC(N(CCc3ccc(S(N)(=O)=O)cc3)C(=S)Nc3ccccc3)C2=O)cc1 (stereo not given)	none
CSc1nc(N2CCOCC2)c2c(c1C#N)CCCCC2	none
COc1ccccc1C(=O)NC(=S)Nc1ccc(NC(=O)c2cccs2)cc1	GRIN3A LBD mod 30.1
CC(=O)c1sc(N/N=C/c2cccc(O)c2)nc1C	GRIN3A LBD mod 13.7
O=C(c1ccccc1F)N1CCCc2ccccc21	Myeloid diff 2 active
Oc1ccc(C=NNC(=S)Nc2cccnc2)nc1	GRIN3A LBD mod 11
Cc1ccc(/C=C2\SC(=S)N(CCC(=O)NNC(=O)c3cccc(O)c3)C2=O)cc1	GRIN3A LBD mod 24
CN(C(=O)c1ccc(Cl)cc1)c1ccc(OCC(=O)Nc2cc(C(=O)O)ccc2Cl)cc1	none (no result: MPTP inh, FAS TE block, Myeloid diff 2)
CCOC(=O)/C(C#N)=C\C=C1C=CN(C)C=C1	Myeloid diff 2 active
CCc1cc(-c2n[nH]c(C)c2Oc2ccc(C(C)C)cc2)c(O)cc1O	GRIN3A LBD mod 32.3
N#CC1(NC(=O)COC(=O)c2ccccc2SCC(=O)N2CCCC2)CCCCC1	GRIN3A LBD mod 12.6
Nc1c(NCCCN2CCOCC2)c2ccccc2oc1=O	GRIN3A LBD mod 11.1 (no result: rCAG RNA binder)
O=C1NC(=S)SC1=Cc1ccc2c(c1)OCO2	none
CCOc1ccc(N2C(=O)CC(N3CCN(C(=O)CN4CCCC4)CC3)C2=O)cc1 (stereo not given)	none

Screening data from PubChem BioAssay.
